We go through 34 compounds from the supplement of paper PMC13380429.

The assay has as its system Vero E6 infected with SARS-CoV-2. As to the kind of experiment: morphology score (similarity to uninfected cells); higher = more like uninfected cells. As to conditions: 24 h.
In the case of `CNc1nc(C)nc(N[C@H]2CCC[C@@H](C(=O)NCc3ccc(C#N)cc3C(F)(F)F)C2)n1` (10 µM), the morphology score is -0.0488.

`CCCc1cc(C(N)=S)ccn1` [protionamide] (10 µM): the morphology score was found to be 0.198.

Consider `CCN1CCN(Cc2ccc(Nc3ncc(F)c(-c4cc(F)c5nc(C)n(C(C)C)c5c4)n3)nc2)CC1` [abemaciclib] (10 µM), for which the morphology score is 0.0416.

The compound `O=C(c1cncc(Br)c1)N1CCC(N2CCCC2)CC1` (10 µM) had a morphology score of 0.146.

In turn, `C[N+]1(C)CCC(OC(=O)C(O)(c2ccccc2)C2CCCC2)C1` (centres undefined) [glycopyrrolate] (10 µM) returned a morphology score of 0.122.

In the case of `CC(C)(C#N)c1ccc(N2C(=O)OCc3cnc4ccc(-c5cnc6ccccc6c5)cc4c32)cc1` (10 µM), the morphology score was found to be 0.22.

`COc1cccc2c1C(=O)c1c(O)c3c(c(O)c1C2=O)C[C@@](O)(C(=O)CO)C[C@@H]3O[C@H]1C[C@H](N)[C@H](O[C@@H]2CCCCO2)[C@H](C)O1` [pirarubicin] (10 µM) had a morphology score of -0.0488.

For `O=C1NCCN1c1ncc([N+](=O)[O-])s1` [niridazole] (10 µM), the morphology score came to 0.233.

Consider `CCS(=O)(=O)N1CCC([C@@H](C)n2c(C)c(C(=O)NCc3c(OC)cc(C)[nH]c3=O)c3ccccc32)CC1` (10 µM), for which the morphology score was -0.000259.

Consider `COc1ccc(CNCc2cccc3ccccc23)cc1` (10 µM), for which the morphology score came out at 0.0641.

`COc1cc(N)cn[n+]1-c1ccccc1` [amezinium] (10 µM): the morphology score was found to be 0.0864.

`CCOC(=O)C1=C(C)NC(C)=C(C(=O)OC)C1c1cccc(Cl)c1Cl` (centres undefined) [felodipine] (10 µM) yielded a morphology score of 0.224.

The compound `CN1C(CSCC(F)(F)F)Nc2cc(Cl)c(S(N)(=O)=O)cc2S1(=O)=O` (centres undefined) [polythiazide] (10 µM) yielded a morphology score of 0.2.

Turning to `CN1CCCC(n2nc(Cc3ccc(Cl)cc3)c3ccccc3c2=O)CC1` (centres undefined) [azelastine] (10 µM), the morphology score was 0.458.

In turn, `CC(C)c1ccc(NC(=O)Cn2cnc3c2c(=O)n(C)c(=O)n3C)cc1` (10 µM) came in with a morphology score of 0.0452.

The compound `CCc1c(-c2ccccc2)c(-c2ccccc2)nn1-c1ccccc1-c1cccc(OCC(=O)O)c1` (10 µM) had a morphology score of 0.0748.

Turning to `Cc1occc(=O)c1[O-].Cc1occc(=O)c1[O-].[O]=[V+2]` [bis(maltolato)oxovanadium(IV)] (10 µM), the morphology score was -0.461.

As for `CCC(CC)Nc1nc(C)c(-c2ccc(OC(F)(F)F)cc2OC)nc1OC` (10 µM), the morphology score was 0.2.

With `CNCC(=O)O` [sarcosine] (10 µM), the morphology score is 0.0271.

In the case of `Cc1ncc(CN2CC=C(c3ccccc3)CC2)c(N)n1` (10 µM), the morphology score is 0.0617.

For the compound `CCn1c(-c2nonc2N)nc2cncc(C(=O)N3CC[C@H](N)C3)c21` (0.833333 µM), the morphology score came out at 0.488.

Take `C=C[C@@]1(C)CC(=O)[C@]2(O)[C@@]3(C)[C@@H](O)CCC(C)(C)[C@@H]3[C@H](O)[C@H](OC(C)=O)[C@@]2(C)O1` [colforsin] (10 µM): the morphology score amounted to 0.455.

`O=C(Nc1ccccc1F)N[C@H]1N=C(c2ccccc2)c2ccccc2NC1=O` (10 µM): the morphology score is -0.135.

The compound `Cc1cc(C(=O)Nc2nc3cccc(Cl)c3n2[C@@H]2CCCCN(C(=O)/C=C/CN(C)C)C2)ccn1` (0.833333 µM) displayed a morphology score of -0.2.

For `Cn1c(N2CCCCS2(=O)=O)nc(C(=O)NCc2ccc(F)cc2)c(O)c1=O` (10 µM), the morphology score is 0.046.

The compound `CCN1CCC[C@H]1CNC(=O)c1c(O)c(Cl)cc(Cl)c1OC` [raclopride] (10 µM) came in with a morphology score of 0.124.

`COc1cccc(N2CCN(C3=Nc4c(F)cccc4[C@H](CC(=O)O)N3c3cc(C(F)(F)F)ccc3OC)CC2)c1` [letermovir] (10 µM) displayed a morphology score of -0.0548.

Turning to `CCOC(=O)c1ccc(OCCC2CCN(c3ccc(C)nn3)CC2)cc1` [pirodavir] (10 µM), the morphology score turned out to be 0.0282.

Compound `C[C@@H](N)[C@H]1CC[C@H](C(=O)Nc2ccncc2)CC1` (10 µM) gave a morphology score of 0.243.

`Cn1cc(-c2ccc(S(=O)(=O)n3ccc(/C=C/C(=O)Nc4ccccc4N)c3)cc2)cn1` (10 µM) had a morphology score of -0.0742.

Compound `O=C(O)Cn1c2c(c3cc(F)ccc31)CN(C(=O)c1cccc3ccccc13)CC2` [setipiprant] (10 µM) displayed a morphology score of -0.161.

`Nc1nc(F)nc2c1ncn2[C@@H]1O[C@H](COP(=O)(O)O)[C@@H](O)[C@@H]1O` [fludarabine-phosphate] (10 µM) came in with a morphology score of 0.103.

Take `c1ccc2c(-c3cnn4cc(-c5ccc(N6CCNCC6)cc5)cnc34)ccnc2c1` (10 µM): the morphology score was -0.0877.

The compound `CCCC[P+](CCCC)(CCCC)Cc1ccc(NC(=O)[C@H](Cc2ccc3ccccc3c2)N/C(=N/C2CCCCC2)NC2CCCCC2)cc1` (10 µM) had a morphology score of 0.122.
